Test results from PubChem BioAssay (EPA / NIEHS).
“And” between values parts separate entries of the source, which are not always exact repeats. Equal values may be shown once. Records with an inconclusive call do not appear. More than one record can exist for a structure, and the calls need not agree. The source made the active and inactive calls. The calls were made as follows, unless noted: active = hit-call score of the fitted dose curve at least 0.9, where 1 is the maximum; inactive = score below 0.9.

Key:
[1] = read-out: NAD(P)H dehydrogenase [quinone] 1 (NQO1), NQO1 (gene 1728); test: LTEA_HepaRG_NQO1: Life Technologies and Expression Analysis (LTEA) Assay for NAD(P)H dehydrogenase [quinone] 1 (NQO1) using HepaRG (AID 2283526); details: mRNA level, 48 h; actives raise or lower the signal
In short: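 Human HepaRG hepatic cells received chemicals for 48 h in serum-free induction medium with 0.5% DMSO, up to 100 uM. Expression was assessed by TaqMan qRT-PCR against housekeeping controls and fitted bidirectionally against DMSO.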

[2] = read-out: Nuclear factor erythroid 2-related factor 2 (Homo sapiens) (UniProt Q16236); test: LTEA_HepaRG_NFE2L2: Life Technologies and Expression Analysis (LTEA) Assay for Nuclear factor erythroid 2-related factor 2 (NFE2L2) Transcription Factor using HepaRG (AID 2283527); details: mRNA level, 48 h; actives raise or lower the signal
In short: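 Transcript level of NFE2L2 is the read-out, measured by microfluidic TaqMan qRT-PCR and normalized to three housekeeping genes. Human HepaRG cultures received test chemical for 48 h at up to 100 uM in half-log steps. Gain or loss of signal is fitted relative to 0.5% DMSO.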

[3] = read-out: succinate dehydrogenase complex iron sulfur subunit B (SDHB), SDHB (gene 6390); test: LTEA_HepaRG_SDHB: Life Technologies and Expression Analysis (LTEA) Assay for succinate dehydrogenase complex iron sulfur subunit B (SDHB) using HepaRG (AID 2283528); details: mRNA level, 48 h; actives raise or lower the signal
In short: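 Readout is SDHB transcript level by qRT-PCR, normalised to three housekeeping genes and fitted bidirectionally against 0.5% DMSO vehicle. Human HepaRG cells were treated for 48 h at up to 100 uM.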

[4] = read-out: Signal transducer and activator of transcription 3 (Homo sapiens) (UniProt P40763); test: LTEA_HepaRG_STAT3: Life Technologies and Expression Analysis (LTEA) Assay for Signal transducer and activator of transcription (STAT3) using HepaRG (AID 2283529); details: mRNA level, 48 h; actives raise or lower the signal
In short: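 Read-out is STAT3 mRNA level by qRT-PCR, normalized to three housekeeping genes, in human HepaRG liver cells treated for 48 h. Concentrations ran from 100 uM downward in half-log steps; curves were fitted for gain or loss relative to 0.5% DMSO.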

[5] = read-out: solute carrier (SLCO1B1), SLCO1B1 (gene 10599); test: LTEA_HepaRG_SLCO1B1: Life Technologies and Expression Analysis (LTEA) Assay for solute carrier (SLCO1B1) using HepaRG (AID 2283530); details: mRNA level, 48 h; actives raise or lower the signal
In short: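 SLCO1B1 transcript levels were quantified by TaqMan qRT-PCR using three housekeeping genes for normalization. This followed 48 h chemical exposure (100 uM top, half-log, 8 points, 0.5% DMSO) of HepaRG liver cells, with gain or loss fitted relative to DMSO.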

[6] = read-out: sulfotransferase 2A1 (SULT2A1), SULT2A1 (gene 6822); test: LTEA_HepaRG_SULT2A1: Life Technologies and Expression Analysis (LTEA) Assay for sulfotransferase 2A1 (SULT2A1) using HepaRG (AID 2283531); details: mRNA level, 48 h; actives raise or lower the signal
In short: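 Expression change of SULT2A1, by qRT-PCR with three housekeeping-gene normalization, was scored bidirectionally versus DMSO. Cells: differentiated HepaRG, dosed in duplicate for 48 h across 8 points, highest 100 µM, half-log dilution, 0.5% DMSO.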

[7] = read-out: Transforming Growth Factor (TGFA), TGFA (gene 7039); test: LTEA_HepaRG_TGFA: Life Technologies and Expression Analysis (LTEA) Assay for Transforming Growth Factor (TGFA) using HepaRG (AID 2283532); details: mRNA level, 48 h; actives raise or lower the signal
In short: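 HepaRG (human liver line), 48 h exposure, 8 conc. half-log down from 100 uM, 0.5% DMSO vehicle, duplicates; serum-free induction medium. TGFA mRNA by TaqMan qRT-PCR, ACTB/GAPDH/POLR2A normalization; gain/loss fit vs DMSO.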

[8] = read-out: Transforming Growth Factor (TGFB1), TGFB1 (gene 7040); test: LTEA_HepaRG_TGFB1: Life Technologies and Expression Analysis (LTEA) Assay for Transforming Growth Factor (TGFB1) Transporter using HepaRG (AID 2283533); details: mRNA level, 48 h; actives raise or lower the signal
In short: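 TGFB1 transcript measured by qRT-PCR with normalisation to three housekeeping genes (ACTB, GAPDH, POLR2A); human HepaRG line treated in duplicate for 48 hr with an 8-point series topping at 100 uM, 0.5% DMSO vehicle, bidirectionally fitted.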

TIMP1, TIMP1 (gene 7076) = test: LTEA_HepaRG_TIMP1: Life Technologies and Expression Analysis (LTEA) Assay for TIMP1 using HepaRG (AID 2283534); details: mRNA level, 48 h; actives raise or lower the signal
In short: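 Bidirectional change in TIMP1 transcript versus 0.5% DMSO, measured by TaqMan qRT-PCR with three housekeeping genes for normalization. HepaRG human liver cells dosed 48 h in duplicate, top concentration 100 uM with half-log dilutions.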

[9] = read-out: Tumor necrosis factor receptor 1 (TNFRSF1A), TNFRSF1A (gene 7132); test: LTEA_HepaRG_TNFRSF1A: Life Technologies and Expression Analysis (LTEA) Assay for Tumor necrosis factor receptor 1 (TNFRSF1A) using HepaRG (AID 2283535); details: mRNA level, 48 h; actives raise or lower the signal
In short: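 mRNA measured by qRT-PCR (TaqMan, Fluidigm arrays) against ACTB/GAPDH/POLR2A housekeepers after 48 h chemical exposure of HepaRG cells. Top concentration 100 uM, half-log 8-point series, duplicates; vehicle 0.5% DMSO, both fit directions.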

[10] = read-out: Thyroid Hormone Responsive (THRSP), THRSP (gene 7069); test: LTEA_HepaRG_THRSP: Life Technologies and Expression Analysis (LTEA) Assay for Thyroid Hormone Responsive (THRSP) using HepaRG (AID 2283536); details: mRNA level, 48 h; actives raise or lower the signal
In short: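 mRNA induction or loss relative to 0.5% DMSO vehicle was fitted bidirectionally across an eight-point curve whose highest exposure was 100 uM. Human HepaRG liver cells received chemicals in duplicate over 48 h before RNA extraction.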

[11] = read-out: Cellular tumor antigen p53 (Homo sapiens) (UniProt P04637); test: LTEA_HepaRG_TP53: Life Technologies and Expression Analysis (LTEA) Assay for Tumor Protein P53 (TP53) using HepaRG (AID 2283537); details: mRNA level, 48 h; actives raise or lower the signal
In short: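 Read-out is TP53 transcript level by microfluidic qRT-PCR, normalised to three housekeeping genes and fitted bidirectionally against DMSO. Human HepaRG cells received compounds for 48 h, highest concentration 100 uM.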

[12] = read-out: UDP glucuronosyltransferase (UGT1A6), UGT1A6 (gene 54578); test: LTEA_HepaRG_UGT1A6: Life Technologies and Expression Analysis (LTEA) Assay for UDP glucuronosyltransferase (UGT1A6) using HepaRG (AID 2283539); details: mRNA level, 48 h; actives raise or lower the signal
In short: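 Expression was quantified by TaqMan qRT-PCR on Fluidigm arrays with ACTB/GAPDH/POLR2A normalization and bidirectional fitting against 0.5% DMSO. HepaRG cells (~100,000/well) were treated in duplicate for 48 h at eight half-log concentrations up to 100 uM in serum-free induction medium.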

[13] = read-out: X-box binding protein 1 (XBP1), XBP1 (gene 7494); test: LTEA_HepaRG_XBP1: Life Technologies and Expression Analysis (LTEA) Assay for X-box binding protein 1 (XBP1) using HepaRG (AID 2283540); details: mRNA level, 48 h; actives raise or lower the signal
In short: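 XBP1 transcript by qRT-PCR (housekeeping-normalized: ACTB, GAPDH, POLR2A) after 48 h chemical treatment of HepaRG cells, 8-point half-log series topping at 100 uM, vehicle 0.5% DMSO. Gain and loss of signal fitted relative to DMSO.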

[14] = TOX21_p53_BLA_p2_viability: Viability Assessment in the Tox21 HCT-116 p53 Agonism Beta-lactamase Assay, Phase 2 (AID 2283591; active = hit-call score of the fitted dose curve at least 0.9, where 1 is the maximum;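 also: compound exposure lasted 16 h at 37 °C; actives lower the ATP signal meaning cytotoxicity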)
In short: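 Cytotoxicity readout: CellTiter-Glo ATP luminescence, 30 min at room temperature, after the beta-lactamase read. Cells were HCT116 exposed 16 h at 37C to compounds pin-transferred at 217-fold dilution from DMSO stocks.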

[15] = target: Cellular tumor antigen p53 (Homo sapiens) (UniProt P04637); test: TOX21_p53_BLA_p2_ratio: Tox21 HCT-116 p53 Agonism Beta-lactamase Assay, Ratio, Phase 2 (AID 2283592; active = hit-call score of the fitted dose curve at least 0.9, where 1 is the maximum)
Cellular tumor antigen p53 (Homo sapiens), sequence (P04637 whole entry, looked up): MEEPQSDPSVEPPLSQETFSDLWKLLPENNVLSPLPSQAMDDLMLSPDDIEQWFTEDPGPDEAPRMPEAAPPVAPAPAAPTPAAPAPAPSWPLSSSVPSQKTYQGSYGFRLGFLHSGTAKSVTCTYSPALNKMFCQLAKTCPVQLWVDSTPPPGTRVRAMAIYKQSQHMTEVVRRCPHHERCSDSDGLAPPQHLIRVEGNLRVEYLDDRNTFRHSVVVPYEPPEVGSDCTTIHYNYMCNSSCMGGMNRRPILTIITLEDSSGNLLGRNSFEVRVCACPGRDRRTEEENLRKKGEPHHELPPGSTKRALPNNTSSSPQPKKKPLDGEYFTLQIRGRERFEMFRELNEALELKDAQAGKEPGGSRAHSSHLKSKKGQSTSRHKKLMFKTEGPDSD
In short: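 Gain-of-signal p53 agonism was scored from the beta-lactamase FRET ratio (460/530 nm, 405 nm excitation) in HCT116 cells treated 16 h at 37C, 5% CO2, with DMSO serving as negative control and baseline.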

[16] = read-out: UDP glucuronosyltransferase (UGT1A1), UGT1A1 (gene 54658); test: LTEA_HepaRG_UGT1A1: Life Technologies and Expression Analysis (LTEA) Assay for UDP glucuronosyltransferase (UGT1A1) using HepaRG (AID 2283538); details: mRNA level, 48 h; actives raise or lower the signal
In short: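 Human liver HepaRG cultures receive test chemical for 48 h, up to 100 uM in 0.5% DMSO, with phenobarbital induction controls. UGT1A1 mRNA is measured by qRT-PCR and normalized to ACTB, GAPDH and POLR2A.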

[17] = LTEA_HepaRG_LDH_cytotoxicity: Cytotoxicity Assessment in the Life Technologies and Expression Analysis (LTEA) Assay (AID 2283563; active = hit-call score of the fitted dose curve at least 0.9, where 1 is the maximum;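 as to AC50: LDH activity released into spent culture medium as a marker of cell death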)
In short: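 LDH release into culture medium read after 48 h chemical treatment of HepaRG cells. Duplicate wells, eight-point half-log series topping at 100 uM, 0.5% DMSO vehicle and baseline.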

[18] = ATG_XTT_Cytotoxicity: Cytotoxicity Assessment in the Attagene TRANS-FACTORIAL HepG2 Assay (AID 2283584; active = hit-call score of the fitted dose curve at least 0.9, where 1 is the maximum)
In short: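 Viability endpoint from XTT after 24 h chemical exposure of reporter-transfected human HepG2 liver cells; signal loss fitted relative to DMSO negative control.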

[19] = TOX21_p53_BLA_p3_viability: Viability Assessment in the Tox21 HCT-116 p53 Agonism Beta-lactamase Assay, Phase 3 (AID 2283593; active = hit-call score of the fitted dose curve at least 0.9, where 1 is the maximum;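 also: cells exposed to compound for 16 h before reading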)
In short: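 Cellular ATP was quantified by CellTiter-Glo luminescence, read after 30 min at room temperature. Beforehand, HCT116 cells (4000/well) received compound 5 h post-seeding, 217-fold diluted from DMSO, then incubated 16 h at 37C.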

Measured: AC50

Nuclear factor erythroid 2-related factor 2 (Homo sapiens), sequence (Q16236 whole entry, looked up): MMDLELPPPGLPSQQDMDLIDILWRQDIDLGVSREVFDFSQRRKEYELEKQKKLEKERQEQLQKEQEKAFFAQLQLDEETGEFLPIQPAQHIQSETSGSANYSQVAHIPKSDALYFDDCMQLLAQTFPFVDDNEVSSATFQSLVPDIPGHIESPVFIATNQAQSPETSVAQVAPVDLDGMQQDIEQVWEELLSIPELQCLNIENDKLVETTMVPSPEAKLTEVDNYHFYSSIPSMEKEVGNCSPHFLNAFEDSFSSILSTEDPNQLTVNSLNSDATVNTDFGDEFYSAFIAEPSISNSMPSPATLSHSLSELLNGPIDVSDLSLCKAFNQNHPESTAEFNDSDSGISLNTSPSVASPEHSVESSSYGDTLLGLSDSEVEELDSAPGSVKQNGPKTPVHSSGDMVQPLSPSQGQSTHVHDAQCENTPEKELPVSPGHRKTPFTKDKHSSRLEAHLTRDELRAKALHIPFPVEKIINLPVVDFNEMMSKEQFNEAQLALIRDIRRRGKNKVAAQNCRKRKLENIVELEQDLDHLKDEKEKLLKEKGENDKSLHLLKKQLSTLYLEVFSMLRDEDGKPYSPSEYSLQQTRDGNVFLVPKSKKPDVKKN
Signal transducer and activator of transcription 3 (Homo sapiens), sequence (P40763 whole entry, looked up): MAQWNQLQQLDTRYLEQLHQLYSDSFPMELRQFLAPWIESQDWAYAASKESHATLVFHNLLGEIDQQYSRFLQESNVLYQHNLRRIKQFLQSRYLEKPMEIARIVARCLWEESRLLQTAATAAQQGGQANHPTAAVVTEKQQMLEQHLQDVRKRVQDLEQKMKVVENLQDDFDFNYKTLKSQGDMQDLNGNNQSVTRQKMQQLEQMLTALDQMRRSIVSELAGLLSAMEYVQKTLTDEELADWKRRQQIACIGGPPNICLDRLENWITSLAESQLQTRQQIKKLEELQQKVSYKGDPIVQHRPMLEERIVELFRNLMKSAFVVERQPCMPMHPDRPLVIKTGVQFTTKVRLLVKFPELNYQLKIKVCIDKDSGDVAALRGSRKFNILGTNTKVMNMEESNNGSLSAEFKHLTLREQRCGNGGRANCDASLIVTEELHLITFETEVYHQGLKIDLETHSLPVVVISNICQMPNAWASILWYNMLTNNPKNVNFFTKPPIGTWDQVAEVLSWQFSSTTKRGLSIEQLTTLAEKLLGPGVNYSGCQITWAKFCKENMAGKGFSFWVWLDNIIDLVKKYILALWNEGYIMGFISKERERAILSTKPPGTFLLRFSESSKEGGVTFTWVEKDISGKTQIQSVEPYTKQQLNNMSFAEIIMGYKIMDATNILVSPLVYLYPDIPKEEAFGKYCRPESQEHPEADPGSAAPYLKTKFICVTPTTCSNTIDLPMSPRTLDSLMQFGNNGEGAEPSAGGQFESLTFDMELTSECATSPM

CC(C)C1(C)N=C(c2nc3ccccc3cc2C(=O)O)NC1=O (centres undefined)
inactive: [1] | [2] | [3] | [4] | [5] | [6] | [7] | [8] | TIMP1, TIMP1 (gene 7076) | [9] | [10] | [11] | [12] | [13] | [14] | [15]

CON(C)C(=O)Nc1ccc(Cl)c(Cl)c1
active: [2] 86.9 µM | [10] 11.4 µM | [11] 69.8 µM | [16] 32.5 µM
inactive: [1] | [3] | [4] | [5] | [6] | [7] | [8] | TIMP1, TIMP1 (gene 7076) | [12] | [13] | [17] | [18] | [14] | [15] | [19]

COC(=O)c1ccccc1C(=O)OC
inactive: [1] | [2] | [3] | [4] | [5] | [6] | [7] | [8] | TIMP1, TIMP1 (gene 7076) | [10] | [11] | [16] | [12] | [13] | [17] | [15] | [19]

CC(C)(C)c1ccc(CSc2cnn(C(C)(C)C)c(=O)c2Cl)cc1
active: [2] 26.7 µM | [3] 1.54 µM | [5] 2.34 µM | [6] 22.7 µM | [7] 2.96 µM | TIMP1, TIMP1 (gene 7076) 26.9 µM | [10] 9.85 µM | [11] 2.82 µM | [12] 18.8 µM | [13] 2.71 µM | [17] 3.02 µM | [15] 0.0143 µM
inactive: [1] | [4] | [8] | [18] | [14]

COC(=O)N(OC)c1ccccc1COc1ccn(-c2ccc(Cl)cc2)n1
active: [1] 84.8 µM | [2] 18.3 µM | [5] 75.9 µM | [6] 78.7 µM | [7] 78.5 µM | [8] 50 µM | TIMP1, TIMP1 (gene 7076) 68.4 µM | [9] 77.1 µM | [10] 7.22 µM | [11] 78.5 µM | [12] 73.3 µM | [17] 71.5 µM | [15] 1.09 µM
inactive: [3] | [4] | [13] | [18] | [14] | [19]

C=CCC1=C(C)C(OC(=O)C2C(C=C(C)C)C2(C)C)CC1=O (centres undefined)
inactive: [1] | [2] | [3] | [4] | [5] | [6] | [7] | [8] | TIMP1, TIMP1 (gene 7076) | [10] | [11] | [12] | [13] | [17] | [18] | [14] | [15]
active: [3] 69.1 µM | [5] 87.3 µM and 50 µM | [6] 86.7 µM | [19] 65.3 µM
